These results are taken from PubChem BioAssay (NCATS).

Inconclusive results are not listed. Entries that show only a call come without a potency. Calls of active or inactive are those of the source. Unless noted, the call rests on the fitted dose curve; in most records, active means well fitted curve in the direction sought with a large enough effect; inconclusive means small, poorly fitted or top-dose-only effect, or another doubt; inactive means no such curve, though single readings can be large; an effect the other way counts as inactive or inconclusive.

Chain of Calcium and integrin-binding protein 1 (Homo sapiens) (Q99828 whole entry, looked up): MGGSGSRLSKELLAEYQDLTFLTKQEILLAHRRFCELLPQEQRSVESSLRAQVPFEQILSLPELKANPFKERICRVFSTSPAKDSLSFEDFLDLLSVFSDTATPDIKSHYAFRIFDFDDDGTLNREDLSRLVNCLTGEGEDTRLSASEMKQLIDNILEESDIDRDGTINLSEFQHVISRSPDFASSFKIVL

System in the first assay: not listed separately
The assay is described as follows: qHTS to identify inhibitors of the type 1 interferon - major histocompatibility complex class I in skeletal muscle: primary screen against the NCATS Mechanism Interrogation Plate v5.0 (MIPE) Libary (AID 1347411). Further: nearly all actives have a fitted effect of over 65% in size. Further: potency means the concentration at half of the fitted maximal effect. Conditions: iHSKM cells + IFN-b, HiBiT-tagged MHC-I luminescence, 24 h; series mostly up to 45.8 µM. In a few lines: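 Seed engineered human myoblasts (HLA-B HiBit) in medium without dexamethasone containing 4 ng/ml IFN-beta; after 1 hr add compound titrations (top 46 uM final). Incubate 24 hrs at 37 C, lyse 10 min with HiBiT reagent, read luminescence.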
(In qHTS, concentration-response curves come from the screen itself.)
Consider `Cc1cc(C)c(S(=O)(=O)N(CCc2cccc(Br)c2)Cc2ccc(-c3cccc(S(C)(=O)=O)c3)cc2)c(C)c1`, for which the Potency entry is “inactive”.

Turning to `CN(CCOc1ccc(C[C@H](Nc2ccccc2C(=O)c2ccccc2)C(=O)O)cc1)c1ccccn1`, the Potency entry is “inactive”.

For `CC(=O)N1c2ccc(-c3ccc(C(=O)O)cc3)cc2[C@H](Nc2ccc(Cl)cc2)C[C@@H]1C`, the Potency entry is “inactive”.

With `COC1=C(OC)C(=O)C(C/C=C(\C)CC/C=C(\C)CC/C=C(\C)CC/C=C(/C)CC/C=C(\C)CC/C=C(\C)CC/C=C(\C)CC/C=C(\C)CC/C=C(\C)CCC=C(C)C)=C(C)C1=O`, the Potency entry was “inactive”.

As for `Cc1ccc(-n2c(C)cc(-c3nnc4n3CCCCC4)c2C)cc1`, the Potency result was “inactive”.

With `CS(=O)(=O)c1ccc(-c2cnc(NCc3ccco3)n3cnnc23)cc1`, the Potency entry is “inactive”.

`COc1nc(N)nc2c1ncn2C1OC(CO)C(O)C1O` (stereo unspecified): the Potency result is “inactive”.

`C/C(=N\NC(=O)c1cccc(S(=O)(=O)N2CCOCC2)c1)c1cc(Cl)ccc1O`: the Potency result is “inactive”.

With `CNc1nc(-c2ccc3c(N)n[nH]c3c2)cc(N2C[C@@H](C(=O)NC3CCCCC3)CC[C@H]2C)n1`, the Potency was 13.1 µM (active).

For `Cn1cc(/C=C2\C(=O)Nc3cccnc32)c2ccccc21`, the Potency was 29.4 µM (active).

For `C[C@@H]1CC(=O)Nc2cccc(-c3cnn(C(C)(C)C)c3)c2N1`, the Potency result was “inactive”.

Regarding `O=C(CCCc1ccc2cccnc2n1)NCc1cc(-c2ccc(F)c(C(F)(F)F)c2)no1`, the Potency entry is “inactive”.

For the compound `Cc1cccc(/C=N/Nc2cc(N3CCOCC3)nc(OCCc3ccccn3)n2)c1`, the Potency entry is “inactive”.

As for `NS(=O)(=O)c1ccc(Cc2c(-c3cccc(-c4ccccc4)c3)nn(-c3nc(C(=O)O)cs3)c2CC2CC2)cc1`, the Potency result is “inactive”.

With `C[C@H]1[C@H](C)CC[C@]2(C(=O)O)CC[C@]3(C)C(=CC[C@@H]4[C@@]5(C)CC[C@H](O)C(C)(C)[C@@H]5CC[C@]43C)[C@H]12`, the Potency result is “inactive”.

In the case of `COc1ccc([C@@H](O)[C@@H](C)Oc2ccc([C@H]3O[C@H](c4ccc(O[C@H](C)[C@H](O)c5ccc(OC)c(OC)c5)c(OC)c4)[C@H](C)[C@H]3C)cc2OC)cc1OC`, the Potency result is “inactive”.

Consider `CN(C)C[C@@H]1CCn2cc(c3ccccc32)C2=C(C(=O)NC2=O)c2cn(c3ccccc23)CCO1`, for which the Potency was 4.66 µM (active).

On to `COc1cc2nccc(Oc3ccc(NC(=O)c4cn(C(C)C)c(=O)n(-c5ccc(F)cc5)c4=O)cc3F)c2cc1OC`, for which the Potency entry was “inactive”.

As for `C[C@H](NC(=O)CCC(F)(F)F)C(=O)N[C@@H]1C(=O)N(CCO)c2ncccc2-c2ccccc21`, the Potency result was “inactive”.

With `CC(=NNC(=O)c1cccc(S(=O)(=O)N2CCOCC2)c1)c1cc(Cl)ccc1O`, the Potency result was “inactive”.

In the case of `C[C@H](CCC(=O)O)[C@H]1CC[C@H]2[C@@H]3[C@@H](O)C[C@@H]4C[C@H](O)CC[C@]4(C)[C@H]3CC[C@]12C`, the Potency entry is “inactive”.

In the case of `Clc1cccc(-c2ccc(-c3nnc(CCCc4ccc5cccnc5n4)o3)cc2)c1`, the Potency entry was “inactive”.

For the compound `C=C1CCC2[C@](C)(CO)C(O)CC[C@]2(C)C1C/C=C1/C(=O)OCC1O` (stereo partly specified), the Potency is 13.1 µM (active).

Consider `Cc1c(-c2cnccn2)ssc1=S`, for which the Potency result is “inactive”.

Take `CC1(C(=O)O)CCC2(C)CCC3(C)C(=CC(=O)C4C5(C)CCC(OC6OC(C(=O)O)C(O)C(O)C6OC6OC(C(=O)O)C(O)C(O)C6O)C(C)(C)C5CCC43C)C2C1` (stereo unspecified): the Potency entry was “inactive”.

The next assay addresses Calcium and integrin-binding protein 1 (Homo sapiens) (UniProt Q99828). The assay is described as follows: Primary qHTS for Identification of Calcium Integrin Binding Protein 1 (CIB1) Competitor (AID 1508620).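 Further: GST tagged CIB1 binding a fluorescein labelled alphaIIb integrin peptide tracer; top concentration of the series differs between compounds.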 The following applies: CIB1-GST / FITC-alphaIIb peptide fluorescence polarization; series mostly up to 114 µM. The method in brief: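 CIB1-GST (1 uM final) and compound incubated 15 min at room temperature before adding FITC-alphaIIb peptide tracer (100 nM final). Competition for binding read by fluorescence polarization (ex 480, em 540) after another 15 min at room temperature.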
Regarding `O=C(O)c1ccc(O)c2ncccc12`, the Potency entry was “inactive”.

For the compound `COc1ccc(-n2cnc3cc(C(=O)N4CCCCC4)ccc32)cc1`, the Potency result is “inactive”.

Turning to `CN(Cc1ccccc1)C(=O)c1ccc(S(=O)(=O)Nc2ccccc2)cc1`, the Potency entry is “inactive”.

Regarding `Cc1ccc(-n2c(C)cc(-c3nnc4n3CCCCC4)c2C)cc1`, the Potency result was “inactive”.

As to `C[C@@H]1CC(=O)Nc2cccc(-c3cnn(C(C)(C)C)c3)c2N1`, the Potency entry was “inactive”.

Regarding `O=C(CCCc1ccc2cccnc2n1)NCc1cc(-c2ccc(F)c(C(F)(F)F)c2)no1`, the Potency result is “inactive”.

Turning to `Clc1cccc(-c2ccc(-c3nnc(CCCc4ccc5cccnc5n4)o3)cc2)c1`, the Potency result is “inactive”.

For the next assay, the target named is Cytochrome P450 2D6 (Homo sapiens) (UniProt P10635). Briefly: Cytochrome P450 family 2 subfamily D member 6 (CYP2D6) small molecule antagonists: luciferase biochemical (cell-free) qHTS assay (AID 1645840; active means well fitted curve in the direction sought with a large enough effect in the repeat runs; an effect the other way counts as inactive or inconclusive; further: nearly all actives have a fitted effect of over 55% in size; further: potency means the concentration at half of the fitted maximal effect). Conditions: P450-Glo CYP2D6 enzyme, luciferin luminescence, 1 h; series mostly up to 57.4 µM. The method in brief: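 P450-Glo CYP2D6 system: proluciferin substrate converted by enzyme to luciferin, read by luminescence proportional to activity. Enzyme-substrate mix with compound 10 min at room temperature, then NADPH regeneration 1 h before detection reagent.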
Chain of Cytochrome P450 2D6 (Homo sapiens) (P10635 whole entry, looked up): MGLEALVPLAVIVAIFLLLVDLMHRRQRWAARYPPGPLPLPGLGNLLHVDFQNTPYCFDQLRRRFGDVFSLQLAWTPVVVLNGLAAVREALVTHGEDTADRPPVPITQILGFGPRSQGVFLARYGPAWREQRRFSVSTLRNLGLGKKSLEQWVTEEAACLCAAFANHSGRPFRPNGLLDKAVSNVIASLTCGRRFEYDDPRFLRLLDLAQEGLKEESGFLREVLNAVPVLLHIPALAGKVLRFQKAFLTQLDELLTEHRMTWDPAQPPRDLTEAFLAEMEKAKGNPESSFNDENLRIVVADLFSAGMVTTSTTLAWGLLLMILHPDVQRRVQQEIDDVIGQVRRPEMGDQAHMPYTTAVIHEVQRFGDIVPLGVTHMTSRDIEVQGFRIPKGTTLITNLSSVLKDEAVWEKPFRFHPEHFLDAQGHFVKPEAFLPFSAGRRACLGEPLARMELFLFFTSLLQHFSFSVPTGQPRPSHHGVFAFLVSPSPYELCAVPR
For the compound `O=C(/C=C/c1cccnc1)NCCCCC1CCN(C(=O)c2ccccc2)CC1`, the Potency is 16.9 µM (active).

In the case of `Cc1c(CN2CCN(C(=O)[C@H](C)O)CC2)sc2c(N3CCOCC3)nc(-c3cnc(N)nc3)nc12`, the Potency entry is “inactive”.

On to `Cc1cccc(/C=N/Nc2cc(N3CCOCC3)nc(OCCc3ccccn3)n2)c1`, for which the Potency was 10.7 µM (active).

`C[C@H](CCC(=O)O)[C@H]1CC[C@H]2[C@@H]3[C@@H](O)C[C@@H]4C[C@H](O)CC[C@]4(C)[C@H]3CC[C@]12C`: the Potency entry was “inactive”.

The target in another assay is Cytochrome P450 2C9 (Homo sapiens) (UniProt P11712). Briefly: Cytochrome P450 family 2 subfamily C member 9 (CYP2C9) small molecule antagonists: luciferase biochemical (cell-free) qHTS assay (AID 1645842; active means well fitted curve in the direction sought with a large enough effect in the repeat runs; an effect the other way counts as inactive or inconclusive; further: nearly all actives have a fitted effect of over 55% in size; further: potency means the concentration at half of the fitted maximal effect). The following applies: P450-Glo CYP2C9 enzyme assay, luciferin luminescence; series mostly up to 57.4 µM. The method in brief: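 P450-Glo CYP2C9 system: proluciferin substrate with enzyme in mix containing 0.4% BSA, 10 min at room temperature, then NADPH regeneration solution added and incubated 1 h at 37C. Detection reagent stopped reaction; luminescence read after 20 min as RLU.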
Chain of Cytochrome P450 2C9 (Homo sapiens) (P11712 whole entry, looked up): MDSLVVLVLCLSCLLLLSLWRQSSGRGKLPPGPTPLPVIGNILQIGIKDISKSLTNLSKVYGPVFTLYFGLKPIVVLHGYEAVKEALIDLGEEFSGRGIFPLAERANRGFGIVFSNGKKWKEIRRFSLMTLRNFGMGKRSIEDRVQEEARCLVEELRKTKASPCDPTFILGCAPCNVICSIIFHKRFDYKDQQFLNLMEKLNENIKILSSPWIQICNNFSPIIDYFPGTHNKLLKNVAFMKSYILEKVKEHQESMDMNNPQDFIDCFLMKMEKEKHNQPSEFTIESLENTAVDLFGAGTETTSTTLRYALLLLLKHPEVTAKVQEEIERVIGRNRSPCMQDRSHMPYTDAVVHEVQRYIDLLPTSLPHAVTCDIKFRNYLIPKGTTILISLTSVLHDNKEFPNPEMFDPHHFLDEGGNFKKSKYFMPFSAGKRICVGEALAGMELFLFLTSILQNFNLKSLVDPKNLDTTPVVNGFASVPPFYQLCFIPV
Regarding `O=C(/C=C/c1cccnc1)NCCCCC1CCN(C(=O)c2ccccc2)CC1`, the Potency was 13.5 µM (active).

Consider `Cc1c(CN2CCN(C(=O)[C@H](C)O)CC2)sc2c(N3CCOCC3)nc(-c3cnc(N)nc3)nc12`, for which the Potency entry was “inactive”.

As for `Cn1cc(/C=C2\C(=O)Nc3cccnc32)c2ccccc21`, the Potency entry was “inactive”.

For the compound `Cc1cccc(/C=N/Nc2cc(N3CCOCC3)nc(OCCc3ccccn3)n2)c1`, the Potency was 7.56 µM (active).

As for `NS(=O)(=O)c1ccc(Cc2c(-c3cccc(-c4ccccc4)c3)nn(-c3nc(C(=O)O)cs3)c2CC2CC2)cc1`, the Potency is 21.3 µM (active).
